Laboratory results as given in PubChem BioAssay AID977624 (Broad Institute, 2014).
Fewer than 10 of roughly 1,800 compounds were called active. Inconclusive results (about 44%) are left out.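 How the source made its calls: active means compound lowering the normal-ribosome reporter at least twice as much as the humanized-ribosome reporter, growth loss under a set limit; inconclusive means no clear call, values can overlap the other calls; inactive means the rest.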 Only a sample is shown.

assay: growth inhibition of wild-type GFP E. coli, dose response, h34 mutant RFP, cherry-pick (AID 977624); details: E. coli wild-type GFP strain growth, fluorescence, 24 h; series mostly up to 50 µM

outcome, inactive:
O=C1CN(C(=O)c2ccc(Cl)c(S(=O)(=O)N3CCc4ccccc43)c2)c2ccccc2N1
COc1ccccc1C1CCN(C(=O)c2ccco2)CC1
Cc1ccccc1SCC(=O)OCC(=O)Nc1sccc1C(N)=O
COc1ccc(-c2csc3ncn(-c4ccc(C)cc4)c(=O)c23)cc1OC
O=C(COC(=O)C12CC3CC(CC(O)(C3)C1)C2)NCCc1ccc(Cl)cc1
CCCc1c(C(=O)Nc2ccc(OC)cc2)cnn1-c1ccccc1
C=CCn1c(SCC(=O)Nc2ccc3c(c2)OCCO3)nnc1-c1ccco1
C[C@@H]1CCCCO[C@H](CN(C)C(=O)CCCN(C)C)[C@@H](C)CN([C@@H](C)CO)C(=O)c2cc(NC(=O)Nc3cccc4ccccc34)ccc2O1
CCn1nc(Cc2cccc3ccccc23)c(C#N)c1N
O=S(=O)(NCC1CCCO1)c1ccc(-c2ccc(Cl)cc2)cc1 (stereo not drawn)
Cc1ccccc1COc1ccc(-c2nn[nH]n2)cc1
CCc1ccc2[nH]c(C(=O)Nc3ccc4c(c3)OCO4)cc2c1
COc1ccc(Cl)cc1NC(=O)C1Cc2ccccc2CN1S(C)(=O)=O (stereo not drawn)
CC(C)(C)c1ccc(-c2noc(CCC(=O)NCc3ccco3)n2)cc1
CN(Cc1nnc(-c2ccc(F)cc2)o1)c1ccccc1
Cc1ccc(Cn2cnc3ccccc32)cc1
O=C(CSc1ccc(-c2cccnc2)nn1)N1CCCc2ccccc21
O=C1c2ccccc2C(c2nnnn2C2CCCCC2)N1CCc1ccc(O)cc1 (stereo not drawn)
CCOC(=O)C1CCCN(Cc2c(Cl)cccc2Cl)C1 (stereo not drawn)
CCOc1ccc2nc(SCC(=O)Nc3nonc3C)[nH]c2c1
CCCCCc1nnc(NC(=O)C2COc3ccccc3O2)s1 (stereo not drawn)
O=C(Cc1cccc(NC(=O)C2CCCN(C(=O)CCc3ccccc3)C2)c1)Nc1cccc(C(=O)N2CCCCC2)c1 (stereo not drawn)
CCN(CC)CCn1c(SCC(=O)Nc2cccc(OC)c2)nc2c(sc3ccccc32)c1=O
COc1ccccc1CCNC(=O)c1cccc(NC(=O)CC2SC(N3CCCCC3)=NC2=O)c1 (stereo not drawn)
Cc1cc(C(=O)COC(=O)CNC(=O)c2ccccc2)c(C)n1CC1CCCO1 (stereo not drawn)
COc1ccc(NC(=O)c2cccc(Oc3ccc([N+](=O)[O-])cc3Cl)c2)cc1
Cc1ccc(S(=O)(=O)Nc2ccc3c(c2)C(=O)N([C@@H](C)CO)C[C@@H](C)[C@H](CN(C)C(=O)c2ccccc2)OCCCC[C@@H](C)O3)cc1
CCOc1ccc(CN(C)C(=O)c2ccc(NS(=O)(=O)c3ccc4[nH]c(=O)[nH]c4c3)cc2)cc1
CCc1nc2ccccc2n1CCc1ccccc1
CCc1cc(C(=O)N2CCCC(C(=O)c3cccc4ccccc34)C2)n(C)n1 (stereo not drawn)
C=C(C)Cn1c(=O)c2c(nc3n2CCCN3Cc2ccccc2)n(C)c1=O
O=C(O)CCN(Cc1ccccc1)S(=O)(=O)c1ccccc1Cl
NC(=O)CSc1nc2cc([N+](=O)[O-])ccc2n1-c1cccc(C(F)(F)F)c1
CCC(C(=O)NCCc1ccc(C)cc1)n1nc(C)c2c(C)n(-c3ccccc3)nc2c1=O (stereo not drawn)
CCOc1ccccc1OCCCC(=O)N1CCN(S(=O)(=O)c2cc(F)ccc2F)CC1
CN(Cc1ccc(F)cc1)C(=O)CN1CCN(S(=O)(=O)c2ccc3c(c2)OCCCO3)CC1
Cc1cccc(-c2nsc(SCC(=O)NCC3CCCO3)n2)c1 (stereo not drawn)
Cc1cc(C)n2nc(C(=O)Nc3cccc(S(=O)(=O)N(C)c4ccccc4)c3)nc2n1
CC(=O)c1ccc(N2CCN(C(=O)C3CCN(S(=O)(=O)c4ccc5c(c4)CC(C)N5C(C)=O)CC3)CC2)cc1 (stereo not drawn)
Cc1cc(C)c(NC(=O)C(C)c2cccc(C(=O)c3ccccc3)c2)c(C)c1 (stereo not drawn)
COCC#Cc1ccc2c(c1)O[C@H](CN(C)C(=O)c1ccccc1)[C@@H](C)CN([C@H](C)CO)S2(=O)=O
C=CCn1c(SCc2n[nH]c(=S)n2-c2ccccc2)nnc1-c1ccccc1
CC(=O)c1ccccc1OCCOCCOCCOc1ccccc1C(C)=O
Brc1ccccc1CN1CCC(Cc2ccccc2)CC1
CCn1cc(CCC(=O)NCCc2ccccc2)c2ccccc21
COc1ccccc1N(C)S(=O)(=O)c1ccc(Cl)c(C(=O)NC2=NCCS2)c1
O=C(COC(=O)CNC(=O)c1ccc(F)cc1)Nc1cccc(S(=O)(=O)N2CCCC2)c1
COC(=O)c1ccc2nc(-c3cccc(Br)c3)c(Cc3ccsc3)n2c1
COc1cccc(C(=O)C2CCCN(C/C=C/c3ccccc3OC)C2)c1 (stereo not drawn)
O=C(NCc1ccccc1)c1cc(S(=O)(=O)N2CCCCC2)ccc1N1CCOCC1
CC(=O)c1c(N2CCOCC2)nc2ccc(Cl)cc2c1-c1ccccc1
O=C(NCc1nnnn1-c1ccc(Cl)cc1)c1ccc([N+](=O)[O-])o1
O=C(CCC(=O)N1CCN(c2ccc(F)cc2)CC1)N1CCN(c2ccc(F)cc2)CC1
COc1cccc(-c2ccc(SCc3ccccn3)nn2)c1
CCC(C(=O)NC1CCCC1)n1c(-c2ccnc3ccccc23)nc2ccccc21 (stereo not drawn)
C=CCNC(=O)c1ccccc1CCc1ccccc1
C=CCN(CC(O)c1cccc([N+](=O)[O-])c1)C(C)CCc1ccccc1 (stereo not drawn)
CO[C@@H]1CN(C)C(=O)c2cc(NC(=O)C3CCCC3)ccc2OC[C@@H](C)N(C(=O)Nc2ccc(C(F)(F)F)cc2)C[C@H]1C
COc1ccc(OC)c(CN2CCCC(C(=O)c3ccccc3SC)C2)c1 (stereo not drawn)
CCN1CCN(c2c(Cl)cccc2NC(=O)c2ccc([N+](=O)[O-])o2)CC1
CCN(C(=O)CSc1cc(C)c2ccc(OC)cc2n1)C1CCS(=O)(=O)C1 (stereo not drawn)
Cc1noc(NS(=O)(=O)c2ccc(NC(=O)c3cc(-c4ccccc4Cl)nc4ccccc34)cc2)c1C
O=C(COC(=O)C1CC1)Nc1nc(-c2ccc(F)c(F)c2)cs1
